Screening data from PubChem.
CHRM1 agonist: human M1 muscarinic receptor agonists, primary screen, Fluo-8 calcium fluorescence, CHO-K1 cells, HTS. Muscarinic acetylcholine receptor M1 (Homo sapiens), P11229. CHO-K1 hM1, agonist mode; 0% DMSO, 100% acetylcholine EC100. activation, % at 3 µM. actives 0.33% (n = 360,000). AID 588814, 2011;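 active = activation above the run's mean compound activation plus 3 SD, cut at about 16% in these data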;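 note: peak over basal fluorescence ratio within a 140 s kinetic read after compound addition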
Target sequence (P11229 whole entry, looked up): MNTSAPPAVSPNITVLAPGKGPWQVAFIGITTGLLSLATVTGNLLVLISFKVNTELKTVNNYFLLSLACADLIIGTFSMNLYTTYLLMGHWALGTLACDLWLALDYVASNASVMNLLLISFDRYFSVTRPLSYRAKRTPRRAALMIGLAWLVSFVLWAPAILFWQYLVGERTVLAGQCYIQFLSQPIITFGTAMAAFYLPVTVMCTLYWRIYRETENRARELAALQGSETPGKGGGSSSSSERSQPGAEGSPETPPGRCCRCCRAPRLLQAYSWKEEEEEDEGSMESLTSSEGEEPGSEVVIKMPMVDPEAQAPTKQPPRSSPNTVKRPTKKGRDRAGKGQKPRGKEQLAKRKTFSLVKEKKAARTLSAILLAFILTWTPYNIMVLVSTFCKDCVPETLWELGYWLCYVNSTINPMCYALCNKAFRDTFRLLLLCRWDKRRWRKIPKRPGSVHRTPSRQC
CHRM1 PAM: human M1 muscarinic receptor positive allosteric modulators, primary screen, CHO-K1 cells, Fluo-8 calcium fluorescence, 1536-well | Muscarinic acetylcholine receptor M1 (Homo sapiens), P11229 | CHO-K1 hM1, ACh EC20; 0% = ACh EC20, 100% = maximal ACh | activation, % at 3 µM | actives 0.088% (n = 360,000); in the data active = activation above about 19%, passing the limit was not always enough
CHRM1 antagonist: human M1 muscarinic receptor antagonists, primary screen, CHO-K1 cells, Fluo-8 calcium fluorescence, 1536-well; Muscarinic acetylcholine receptor M1 (Homo sapiens), P11229; CHO-K1 hM1, ACh EC80 antagonist; inhibition, % at 3 µM; actives 1.3% (n = 360,000); AID 588852, 2011;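 active = percent inhibition above its own plate's cutoff, namely the mean of that plate's compound wells plus 3 SD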;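 note: peak over basal fluorescence ratio during 140 s after agonist addition; 0% = ACh EC80 plus DMSO and 100% = DMSO alone without agonist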
CHO-K1 Ca ag: counter-screen for M1 agonists: effect in parental CHO-K1 cells; actives 0.48% (n = 360,000); AID 602248, 2012; activation, % at 3 µM; Fluo-8 calcium fluorescence; scaled to maximal ATP response, vehicle zero; in the data active = activation above about 15%;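 note: untransfected CHO-K1 host cells lacking M1 receptor as counterscreen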
M1 PAM parental: nonselective calcium activators in parental CHO-K1 cells, primary screen, counter-screen for M1 PAM project, cell-based, Fluo-8 calcium fluorescence, full deck, 1536-well; activation, % at 3 µM; actives 0.02% (n = 360,000); ATP EC20; 0% at ATP EC20, 100% at ATP max;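 active = activation above the run cutoff, the mean activation of all test compounds plus 3 SD, cut at about 40% in these data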;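 note: peak over basal fluorescence ratio in a 140 s read after ATP addition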
CHO-K1 Ca antag: M1 antagonist counterscreen hit in parental CHO-K1 cells. ATP-induced calcium, Fluo-8 fluorescence. inhibition, % at 3 µM. actives 0.6% (n = 360,000);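 active = inhibition above a per-plate cutoff, the plate's mean sample inhibition plus 3 SD, cut at about 24% in these data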;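 note: 0% = DMSO plus EC80 ATP and 100% = DMSO alone without ATP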
Numbers without * were called inactive; . = not tested or not shown. Most compounds without a hit are left out; they make up all but 2.3% or so of the library.

SMILES | CHRM1 agonist | CHRM1 PAM | CHRM1 antagonist | CHO-K1 Ca ag | M1 PAM parental | CHO-K1 Ca antag
O=C(Nc1ccccc1C(F)(F)F)N1CCN(C(c2ccccc2)c2ccccc2)CC1 | -6 | -25 | 44* | 1 | 12 | 1
Cc1ccc(OCC(=O)Nc2ccc3c(c2)nc(CCN2CCN(c4ccccn4)CC2)n3C)cc1 | -1 | -28 | 62* | 7 | 8 | 2
COc1cccc(C(=O)NNS(=O)(=O)c2ccccc2)c1 | -4 | 1 | -6 | 0 | 9 | -1
COc1cccc(C(C(=O)NCC2CCCO2)N(C(=O)Cn2nnc3ccccc32)c2ccc(NC(C)=O)cc2)c1OC (stereo unspecified) | -4 | 11 | -11 | 1 | 2 | -11
COCCNC(=O)c1cc2c(c(-c3cccc(C#Cc4ccc(OC)c(OC)c4)c3)n1)[C@@H](CCO)N(S(=O)C(C)(C)C)C2 (stereo partly specified) | -6 | -3 | -12 | -1 | -11 | 19
COC(=O)C(/C=N/OCc1ccc([N+](=O)[O-])cc1)NC(=O)c1cccc(Cl)c1 (stereo unspecified) | 25* | 4 | 4 | 14 | 7 | -2
CCCCCCCCC[n+]1cccc2c3ccccc3ccc21 | -1 | -22 | 95* | 3 | 2 | 20
COCCNC(=S)N1CCC(C(=O)c2ccc(F)cc2)CC1 | 3 | 18 | -18 | 1 | 6 | -9
COc1ccccc1C(=O)C1CCCN(C(=O)c2cnn(C(C)C)c2)C1 (stereo unspecified) | -2 | 8 | -2 | 1 | -15 | -3
COc1ccc(NC(=O)CSCC(=O)N2c3ccccc3CCc3ccccc32)cc1 | -10 | 7 | -7 | 19* | 17 | 4
CC(=O)/C(C(=N)N1CCN(C(c2ccccc2)c2ccccc2)CC1)=C(\C)O | -5 | -23 | 99* | 1 | 28 | -17
Cc1ccc2nc(SCC(=O)Nc3cccc([N+](=O)[O-])c3)[nH]c2c1 | -5 | 1 | 5 | 16* | 11 | -1
O=C(c1cccc(S(=O)(=O)N2CCN(c3ccc(F)cc3)CC2)c1)N1CCCC(C(F)(F)F)C1 (stereo unspecified) | -2 | -12 | 34* | 9 | -26 | 15
O=[N+]([O-])c1ccc(NC(=S)NCCc2ccccc2)cc1 | -4 | -28 | 39* | 12 | -9 | 23
CCN1CCN(c2ccc(NC(=O)COc3ccc(Cl)cc3C)cc2)CC1 | -8 | -27 | 100* | 2 | 0 | -11
Nc1[nH]c(C(=O)c2ccccc2)c(-c2ccncc2)c1C(=O)NC1CC1 | . | . | . | 0 | 11 | 0
O=C(c1ccc2c(c1)OCO2)C1CCCN(Cc2cccc(C(F)(F)F)c2)C1 (stereo unspecified) | -7 | -24 | 63* | 0 | -1 | -2
O=C(N/N=C/c1ccccc1Br)c1ccc(CSc2cccc3cccnc23)cc1 | 3 | 10 | -8 | 5 | 20 | -8
CC[C@H](C)[C@H]1CNC(=S)N1CC1CCN(CCCCc2ccccc2)CC1 | -11 | -31 | 71* | 1 | 1 | -5
CC1CCc2sc(C(=O)N/N=C/c3ccc(O)cc3)cc2C1 (stereo unspecified) | -1 | 7 | -11 | 6 | 19 | -4
O=C(NCCCN1CCCCC1)c1ccc2c(c1)NC(=O)c1ccccc1S2 | -6 | -21 | 43* | 1 | 10 | -12
O=C(CSc1nnc(-c2cccc(Br)c2)o1)NCC1CCCO1 (stereo unspecified) | 0 | 5 | 1 | 0 | -12 | 26*
Cc1ccc(NS(=O)(=O)c2ccc(-c3csc(C)n3)s2)c(C)c1 | -3 | -9 | 22 | 4 | 6 | -2
Cc1c(O)ccc(/C=N/Nc2nc(-c3cccnc3)nc3ccccc23)c1O | 1 | -8 | 32* | 6 | 4 | -1
CCOC(=O)CC1=NN(c2ccccc2)C(=O)/C1=C\c1ccc(OC)cc1OC | -2 | 0 | 9 | 0 | -15 | 16
CCc1ccc(CN2CCC(n3nccc3NC(=O)c3ccccc3Cl)CC2)cc1 | 28* | 6 | -16 | 9 | 4 | 0
